From PubChem BioAssay (NCATS) come the findings set out here.

Assay [1] concerns the target ATP-dependent 6-phosphofructokinase (Trypanosoma brucei brucei) (UniProt O15648). Nature of the assay: qHTS Assay to Find Inhibitors of T. brucei phosphofructokinase: hit validation (AID 492961).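 Further: luminescence reports ADP formed as PFK phosphorylates fructose-6-phosphate with ATP; on the % scale 0 is the no-effect control and ±100 the full control effect.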 The essentials:
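PFK 1.25 nM, F6P 0.5 mM, ATP 0.1 mM, MgCl2 5 mM, 0.1 M TEA pH 8.0, Tween20 0.01%, BSA 0.1%; 45 min RT. ADP-Glo two-step detection, luminescence. qHTS titration; curve fitting with curve-class categorization.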

In assay [2] the target is Ubiquitin carboxyl-terminal hydrolase 1 (Homo sapiens) (UniProt O94782). Nature of the assay: Inhibitors of USP1/UAF1: Pilot qHTS (AID 504865).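 Further: rhodamine fluorescence freed from ubiquitin-rhodamine substrate followed over time; top concentration of the series differs between compounds; on the % scale 0 is the no-effect control and ±100 the full control effect; nearly all actives have a fitted effect of over 35% in size.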 The method in brief:
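1nM USP1/UAF1 + cpd, 15 min RT; start w/ Ub-Rho 150nM final; kinetic FL 480/540 nm, 6 reads q60 s. Buffer 50mM HEPES pH 7.8, 0.5mM EDTA, 1mM TCEP, 0.01% Tween-20, 0.1 mg/ml BSA.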
On the technique in general: In qHTS, concentration-response curves come from the screen itself.

Assay [3] in a line: Cell Viability - LYMP1-002 - Assay at 24 hr (AID 993). Further: on the % scale 0 is the no-effect control and ±100 the full control effect. The essentials:
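Cells plated 2500/well, 5 hr 37 C; compounds added, 24 hr 37 C; CellTiter-Glo added, 30 min RT; luminescence read. Tetraoctylammonium bromide positive control. Hill-equation AC50.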

Assay [4] is described as follows: Cell Viability - LYMP1-002 - Assay at 40 hr (AID 994).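 Further: 0% = DMSO only and full inhibition = 92 µM tetraoctylammonium bromide; nearly all actives have a fitted effect of over 60% in size.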 The essentials:
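Luminescent ATP signal served as the viability readout, with decreases taken as toxicity. Cells were treated with compounds across a concentration range for 40 hours at 37 C, and AC50 values came from standard Hill modeling.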

A short description of assay [5]: qHTS Assay for Identification of Small Molecule Inducers of Hypoxia Response (AID 2120; active means well fitted curve in the direction sought with a large enough effect in the signal ratio, with a control signal flat, not every such curve was filed as active; the % refers to the signal ratio; further: 0% is about no effect). The method in brief:
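ME-180 HRE-bla cells plated in Opti-MEM/0.5% dialyzed FBS, rested 4-5 h, then dosed with compound titrations by pin tool. After 17 h at 37 degrees C, CCF4 dye loaded 2.5 h at RT; 460/530 nm ratio gave %Activity and AC50.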

A short description of assay [6]: qHTS Assay for Lipid Storage Modulators (AID 1519; calls by dose curve; on activity change, negative = inhibition: on the % scale 0 is the no-effect control and ±100 the full control effect). The conditions noted are these: Drosophila S3 cells, BODIPY lipid droplet/cell ratio, laser cytometry, cells loaded with oleic acid. The method in brief: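 Cells seeded at 5,000 per well were treated with compounds over a concentration series and loaded with oleic acid (400 uM, as added). Lipid droplet fluorescence (488 nm excitation, 500-530 nm channel) was read by laser-scanning cytometry and normalized to 20 uM Triacsin C.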

In assay [7] the target is Estrogen receptor (Homo sapiens) (UniProt P03372). Nature of the assay: qHTS assay for small molecule antagonists of estrogen receptor alpha signaling (AID 588513; active means well fitted curve in the direction sought with a large enough effect in the signal ratio, with a control signal flat, not every such curve was filed as active; the % refers to the signal ratio; further: on the % scale 0 is the no-effect control and ±100 the full control effect). The essentials: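 Beta-lactamase reporter, antagonist mode, HEK 293 GripTite cells; 0.5nM E2 stimulus, 18 h, 37 C; CCF4 dye 2 h RT; fluorescence. IC50 and efficacy from Hill fits, normalized to E2 and DMSO.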

Assay [8] shares this target. Kind of assay: qHTS assay for small molecule agonists of estrogen receptor alpha signaling (AID 588514; calls by dose curve;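 further: 0% = vehicle only and 100% = reference agonist; nearly all actives have a fitted effect of over 70% in size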). The essentials: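 Cells were plated at 5000/well, incubated 4 hrs at 37 C, dosed with compound titration series, incubated 18 hrs at 37 C, loaded with CCF4 dye for 2 hrs at RT, then fluorescence was read.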
Assay [9] concerns the target Alpha-galactosidase A (Homo sapiens) (UniProt P06280). Kind of assay: Counterscreen for Glucocerebrosidase Inhibitors: qHTS Assay for Human alpha-Galactosidase at pH 4.5 (AID 992). Further: 0% is about no effect. The method in brief: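 Read-out is 4-methylumbelliferone fluorescence (365 nm excitation, 440 nm emission) after a pH 10 NaOH/glycine stop. Reactions held 2 nM enzyme and 80 uM substrate at pH 4.5 for 20 min at room temperature.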
In general terms: Counterscreens check selectivity or assay interference.

Assay [10] deals with alpha-glucosidase (Oryza sativa, rice) (UniProt Q653V4). Nature of the assay: Counterscreen for Glucocerebrosidase Inhibitors: qHTS Assay for Rice alpha-Glucosidase at pH 5.0 (AID 997).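 Further: 0% = full activity with enzyme and -100% = basal without enzyme.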 The method in brief: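 Rice alpha-glucosidase (4 nM final) with 400 uM 4-methylumbelliferyl-alpha-D-glucopyranoside in citrate buffer pH 5.0, 20 min at room temperature, stopped at pH 10; fluorescence 365/440 nm, compounds 0.7 nM–77 uM, AC50 from Hill fits.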

SMILES strings stand for the structures. Results filed as inconclusive are left out. Calls of active or inactive are those of the source. Unless noted, the call rests on the fitted dose curve; in most records, active means well fitted curve in the direction sought with a large enough effect; inconclusive means small, poorly fitted or top-dose-only effect, or another doubt; inactive means no such curve, though single readings can be large; an effect the other way counts as inactive or inconclusive.

Estrogen receptor (Homo sapiens), sequence (P03372 whole entry, looked up): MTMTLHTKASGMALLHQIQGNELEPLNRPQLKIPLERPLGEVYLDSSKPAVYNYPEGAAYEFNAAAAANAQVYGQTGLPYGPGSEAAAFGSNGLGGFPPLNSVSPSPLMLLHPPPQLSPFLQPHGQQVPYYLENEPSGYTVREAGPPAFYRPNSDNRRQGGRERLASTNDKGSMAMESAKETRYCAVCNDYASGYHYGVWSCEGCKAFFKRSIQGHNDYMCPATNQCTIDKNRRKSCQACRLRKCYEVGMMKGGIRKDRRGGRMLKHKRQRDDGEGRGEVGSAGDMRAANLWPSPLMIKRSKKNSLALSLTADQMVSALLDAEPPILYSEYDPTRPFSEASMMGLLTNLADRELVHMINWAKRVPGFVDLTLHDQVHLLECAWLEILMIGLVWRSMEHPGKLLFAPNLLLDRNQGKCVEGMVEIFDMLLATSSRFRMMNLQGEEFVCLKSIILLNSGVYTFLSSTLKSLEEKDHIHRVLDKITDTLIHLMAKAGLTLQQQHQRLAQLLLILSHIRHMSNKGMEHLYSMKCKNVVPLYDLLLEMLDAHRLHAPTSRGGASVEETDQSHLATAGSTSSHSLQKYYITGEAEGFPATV
Ubiquitin carboxyl-terminal hydrolase 1 (Homo sapiens), sequence (O94782 whole entry, looked up): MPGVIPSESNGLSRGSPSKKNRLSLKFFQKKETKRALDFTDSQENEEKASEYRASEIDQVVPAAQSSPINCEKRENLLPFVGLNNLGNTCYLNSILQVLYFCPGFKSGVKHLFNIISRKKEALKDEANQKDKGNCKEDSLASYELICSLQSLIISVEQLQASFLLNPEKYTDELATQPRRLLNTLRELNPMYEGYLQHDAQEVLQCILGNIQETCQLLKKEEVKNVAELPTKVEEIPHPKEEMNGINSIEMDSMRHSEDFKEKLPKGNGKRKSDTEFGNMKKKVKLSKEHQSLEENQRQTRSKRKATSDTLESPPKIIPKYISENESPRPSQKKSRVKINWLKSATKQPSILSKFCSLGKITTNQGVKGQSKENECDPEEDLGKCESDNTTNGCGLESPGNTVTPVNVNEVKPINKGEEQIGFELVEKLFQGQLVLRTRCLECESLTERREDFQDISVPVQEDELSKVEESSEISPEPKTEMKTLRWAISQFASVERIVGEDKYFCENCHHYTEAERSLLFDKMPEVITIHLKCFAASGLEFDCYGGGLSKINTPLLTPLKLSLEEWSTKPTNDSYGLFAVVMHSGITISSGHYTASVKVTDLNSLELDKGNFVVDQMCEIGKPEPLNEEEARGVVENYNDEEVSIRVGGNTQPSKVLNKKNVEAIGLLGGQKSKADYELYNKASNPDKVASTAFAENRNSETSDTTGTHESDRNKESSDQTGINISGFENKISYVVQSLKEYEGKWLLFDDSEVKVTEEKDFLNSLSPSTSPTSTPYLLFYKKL
Alpha-galactosidase A (Homo sapiens), sequence (P06280 whole entry, looked up): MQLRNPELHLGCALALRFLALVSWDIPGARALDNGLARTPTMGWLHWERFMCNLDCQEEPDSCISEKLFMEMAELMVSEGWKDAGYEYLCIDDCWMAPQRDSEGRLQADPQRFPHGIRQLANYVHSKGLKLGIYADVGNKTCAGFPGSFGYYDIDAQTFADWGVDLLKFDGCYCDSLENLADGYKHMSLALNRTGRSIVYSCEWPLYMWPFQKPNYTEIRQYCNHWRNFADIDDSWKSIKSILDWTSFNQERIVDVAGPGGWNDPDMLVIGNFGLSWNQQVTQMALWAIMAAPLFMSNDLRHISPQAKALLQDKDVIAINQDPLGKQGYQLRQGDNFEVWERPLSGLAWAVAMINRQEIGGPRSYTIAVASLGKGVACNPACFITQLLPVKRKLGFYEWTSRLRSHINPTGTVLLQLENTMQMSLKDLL
ATP-dependent 6-phosphofructokinase (Trypanosoma brucei brucei), sequence (O15648 whole entry, looked up): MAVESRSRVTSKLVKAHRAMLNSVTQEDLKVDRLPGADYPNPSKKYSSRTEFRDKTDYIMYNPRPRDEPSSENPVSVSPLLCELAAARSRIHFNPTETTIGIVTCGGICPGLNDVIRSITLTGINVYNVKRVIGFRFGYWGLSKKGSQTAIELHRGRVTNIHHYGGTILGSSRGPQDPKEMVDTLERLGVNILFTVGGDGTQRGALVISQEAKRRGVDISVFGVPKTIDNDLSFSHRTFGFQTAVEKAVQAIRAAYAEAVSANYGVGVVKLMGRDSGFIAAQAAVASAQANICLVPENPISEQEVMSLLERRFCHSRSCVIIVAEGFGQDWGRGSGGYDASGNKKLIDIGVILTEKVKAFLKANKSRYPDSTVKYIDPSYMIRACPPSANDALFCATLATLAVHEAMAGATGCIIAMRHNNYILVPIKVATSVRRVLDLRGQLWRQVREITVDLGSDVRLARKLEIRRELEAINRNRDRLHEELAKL

`CCOC(=O)C(CCc1ccccc1)NC(C)C(=O)N1Cc2ccccc2CC1C(=O)O` (stereo not given): the compound was classed as inactive in [1] and in assay [2].
Regarding `C=C1C[C@]23C[C@@]1(O)CC[C@H]2[C@@]12C=C[C@H](O)[C@@](C)(C(=O)O1)[C@H]2[C@@H]3C(=O)O`, the compound was called inactive in [3], in assay [4] and in assay [5].
Regarding `CCc1cccc2c3c([nH]c12)[C@@](CC)(CC(=O)O)OCC3`, the activity change, negative = inhibition in assay [6] (at 25.7 µM (top of the series)) was -1.67% (inactive). The max response in assay [6] (measured here: cell count channel max response) worked out at 8.85%; in assay [6] (measured here: lipid channel max response), 4.97%.
On to `O=C(/C=C/C=C/c1ccc2c(c1)OCO2)N1CCCCC1`, for which the outcome in assay [2], in assay [7] and in assay [8] was inactive.
Consider `C[C@]1(C2CCCC2)Cc2cc(OCC(=O)O)c(Cl)c(Cl)c2C1=O`, for which the call in assay [9] and in assay [10] was inactive.
`CC(C)C[C@H](NC(=O)[C@@H]1O[C@H]1C(=O)O)C(=O)NCCCCN=C(N)N`: the result in [9] and in assay [10] was inactive.
Regarding `COc1ccc(CCC(=O)c2c(O)cc(O[C@@H]3O[C@H](CO)[C@@H](O)[C@H](O)[C@H]3O[C@@H]3O[C@@H](C)[C@H](O)[C@@H](O)[C@H]3O)cc2O)cc1O`, the compound was called inactive in assay [3], in assay [4], in assay [5], in [7] and in assay [8].
